Source: the supplement of paper PMC6897291

Key:
[1] = system: U-2932; experiment: growth inhibition by drug alone (1 - RLU/untreated control) (fraction); higher = stronger inhibition; settings: 177Lu-lilotomab satetraxetan 0 ug/ml
Summary of the method: (§1)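 Growth inhibition was calculated from RealTime-Glo RLU against untreated no-drug wells. Values equal 1 − RLU/mean of 48 untreated no-drug wells per plate, read daily from day 3 after 1 h at 37°C. RIVA and U-2932 cells, with or without 18 h pretreatment by a radiolabelled anti-CD37 antibody conjugate (~600 MBq/mg; 0.5 µg/ml RIVA, 1 µg/ml U-2932), were washed and plated at 3,000 cells/well on compound-printed plates at 10/100 nM (RIVA) or 10/1,000 nM (U-2932).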

[2] = system: RIVA; experiment: as above; settings: 177Lu-lilotomab satetraxetan 0 ug/ml
Summary of the method: as §1

[3] = system: U-2932; experiment: growth inhibition by drug plus 177Lu-lilotomab satetraxetan (1 - RLU/untreated control) (fraction); higher = stronger inhibition; settings: 177Lu-lilotomab satetraxetan 1 ug/ml
Summary of the method: as §1

[4] = system: RIVA; experiment: as above; settings: 177Lu-lilotomab satetraxetan 0.5 ug/ml
Summary of the method: as §1

SMILES	growth inhibition by drug alone ([1]; 10 nM, time (day): 3)	growth inhibition by drug alone ([1]; 10 nM, time (day): 4)	growth inhibition by drug alone ([1]; 10 nM, time (day): 5)	growth inhibition by drug alone ([1]; 10 nM, time (day): 6)	growth inhibition by drug alone ([1]; 1000 nM, time (day): 3)	growth inhibition by drug alone ([1]; 1000 nM, time (day): 4)	growth inhibition by drug alone ([1]; 1000 nM, time (day): 5)	growth inhibition by drug alone ([1]; 1000 nM, time (day): 6)	growth inhibition by drug alone ([2]; 10 nM, time (day): 3)	growth inhibition by drug alone ([2]; 10 nM, time (day): 4)	growth inhibition by drug alone ([2]; 10 nM, time (day): 5)	growth inhibition by drug alone ([2]; 10 nM, time (day): 6)	growth inhibition by drug alone ([2]; 100 nM, time (day): 3)	growth inhibition by drug alone ([2]; 100 nM, time (day): 4)	growth inhibition by drug alone ([2]; 100 nM, time (day): 5)	growth inhibition by drug alone ([2]; 100 nM, time (day): 6)	growth inhibition by drug plus 177Lu-lilotomab satetraxetan ([3]; 10 nM, time (day): 3)	growth inhibition by drug plus 177Lu-lilotomab satetraxetan ([3]; 10 nM, time (day): 4)	growth inhibition by drug plus 177Lu-lilotomab satetraxetan ([3]; 10 nM, time (day): 5)	growth inhibition by drug plus 177Lu-lilotomab satetraxetan ([3]; 10 nM, time (day): 6)	growth inhibition by drug plus 177Lu-lilotomab satetraxetan ([3]; 1000 nM, time (day): 3)	growth inhibition by drug plus 177Lu-lilotomab satetraxetan ([3]; 1000 nM, time (day): 4)	growth inhibition by drug plus 177Lu-lilotomab satetraxetan ([3]; 1000 nM, time (day): 5)	growth inhibition by drug plus 177Lu-lilotomab satetraxetan ([3]; 1000 nM, time (day): 6)	growth inhibition by drug plus 177Lu-lilotomab satetraxetan ([4]; 10 nM, time (day): 3)	growth inhibition by drug plus 177Lu-lilotomab satetraxetan ([4]; 10 nM, time (day): 4)	growth inhibition by drug plus 177Lu-lilotomab satetraxetan ([4]; 10 nM, time (day): 5)	growth inhibition by drug plus 177Lu-lilotomab satetraxetan ([4]; 10 nM, time (day): 6)	growth inhibition by drug plus 177Lu-lilotomab satetraxetan ([4]; 100 nM, time (day): 3)	growth inhibition by drug plus 177Lu-lilotomab satetraxetan ([4]; 100 nM, time (day): 4)	growth inhibition by drug plus 177Lu-lilotomab satetraxetan ([4]; 100 nM, time (day): 5)	growth inhibition by drug plus 177Lu-lilotomab satetraxetan ([4]; 100 nM, time (day): 6)
O=C(O)c1ccc2cc(-c3ccc(O)c(C45CC6CC(CC(C6)C4)C5)c3)ccc2c1	0.159	0.0954	-0.0581	-0.0515	0.757	0.836	0.861	0.877	0.00625	0.0377	-0.0188	-0.334	-0.285	-0.127	-0.181	-0.353	0.108	0.127	0.182	0.221	0.737	0.802	0.838	0.847	0.642	0.675	0.699	0.702	0.404	0.512	0.518	0.526
Cc1cccc(-c2nn3c(c2-c2ccnc4ccc(C(N)=O)cc24)CCC3)n1	-0.0698	-0.0435	-0.0298	0.0787	-0.0166	-0.0114	-0.0422	-0.0441	-0.233	-0.26	-0.269	-0.342	-0.0721	-0.126	-0.16	-0.229	-0.116	-0.0664	-0.0409	0.0836	0.0167	0.0206	-0.00167	0.117	0.371	0.487	0.502	0.523	0.372	0.444	0.459	0.437
CC(=O)O[C@]1(C(C)=O)CC[C@H]2[C@@H]3C=C(C)C4=CC(=O)CC[C@]4(C)[C@H]3CC[C@@]21C [Megestrol Acetate]	0.119	0.0962	0.0591	0.00317	0.0742	0.112	0.0515	-0.0501	-0.0198	-0.0102	-0.107	-0.454	0.0472	0.023	-0.0299	-0.147	0.0333	0.104	0.0868	0.12	0.044	0.137	0.0953	0.163	0.408	0.529	0.546	0.551	0.497	0.522	0.525	0.508
CC(C)Oc1cc(Nc2nc(N[C@@H](C)c3ccc(F)cn3)ncc2Cl)n[nH]1	0.14	0.0983	-0.0668	-0.0699	0.0367	0.0436	-0.032	-0.0869	0.0887	0.104	0.0671	-0.147	-0.29	-0.178	-0.215	-0.331	0.116	0.157	0.213	0.262	0.11	0.174	0.221	0.323	0.626	0.642	0.679	0.662	0.487	0.557	0.57	0.574
C=CCn1c(=O)c2cnc(Nc3ccc(N4CCN(C)CC4)cc3)nc2n1-c1cccc(C(C)(C)O)n1	0.112	0.069	-0.0363	-0.19	0.86	0.895	0.914	0.936	-0.0778	-0.0715	-0.175	-0.482	-0.508	-0.354	-0.45	-0.813	-0.0165	0.0521	0.116	0.141	0.884	0.926	0.954	0.971	0.447	0.527	0.532	0.552	-0.0318	0.133	0.152	0.222
CCC(CC)CC1(C(=O)Nc2ccccc2SC(=O)C(C)C)CCCCC1	0.0325	0.00234	0.00914	0.0506	-0.0537	-0.0604	-0.0741	-0.00871	-0.0908	-0.101	-0.128	-0.174	-0.0374	-0.15	-0.166	-0.178	0.00638	0.0745	0.111	0.2	-0.0639	-0.00533	0.0344	0.206	0.496	0.541	0.564	0.567	0.369	0.456	0.462	0.476
Nc1ncn([C@H]2C[C@H](O)[C@@H](CO)O2)c(=O)n1 [Decitabine]	0.1	0.0737	-0.0105	-0.0724	-0.215	0.144	0.37	0.544	0.201	0.0484	-0.0488	-0.367	0.168	0.0495	-0.00108	-0.0694	0.0943	0.11	0.126	0.167	0.13	0.49	0.632	0.753	0.474	0.558	0.569	0.567	0.496	0.556	0.566	0.53
O=C(O)CCc1ccc(NCc2cccc(Oc3ccccc3)c2)cc1	-0.00379	-0.0257	-0.0189	-0.0582	-0.0179	-0.0506	-0.13	-0.129	-0.138	-0.183	-0.212	-0.37	-0.259	-0.306	-0.351	-0.547	-0.0541	0.038	0.0596	0.0671	-0.0069	0.0299	0.0402	0.126	0.476	0.546	0.562	0.557	0.432	0.527		
